This passage reports outcome and AC50 results from PubChem BioAssay (EPA / NIEHS).

Assay [1] deals with Bile acid receptor (Homo sapiens) (UniProt Q96RI1). Put plainly: ATG_IR1_CIS: Attagene CIS-FACTORIAL HepG2 Assay for human Nuclear Receptor Subfamily 1 Group H Member 4 (NR1H4), IR1 submotif (AID 2282946). The note with it: IR1 reporter transcription, actives raise or lower the signal. In a few lines:
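Fluorescence of capillary-separated, HpaI-digested RT-PCR reporter products gave IR1-element mRNA induction in HepG2 cells 24 h after dosing. Endogenous transcription factors drove the cis-regulated reporters; activity was fitted bidirectionally against DMSO.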

Assay [2] in a line: ATG_ISRE_CIS: Attagene CIS-FACTORIAL HepG2 Assay for human Interferon Regulatory Factor 1 (IRF1) binding to an Interferon-Stimulated Response Element (ISRE) (AID 2282948). The note with it: HepG2 ISRE cis-reporter (Attagene), mRNA transcription readout; actives raise or lower the signal. In a few lines: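 Signal reflects induction or loss of ISRE-linked reporter mRNA in transiently transfected HepG2 cells after a 24 h treatment, detected by fluorescent RT-PCR fragments on capillary electrophoresis and normalised to DMSO.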

Assay [3] in a line: ATG_M_32_CIS: Attagene CIS-FACTORIAL HepG2 Assay for M32 Transcription Factor (Internal Marker) (AID 2282949).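 Also: background control marker of the multiplexed CIS panel rather than a real target.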 The note with it: HepG2 Attagene cis-factorial M32 reporter, mRNA; actives raise or lower the signal. In a few lines:
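HepG2 human liver cells transiently transfected with cis-promoter-driven multiple reporter transcription units, dosed 24 h. Reporter mRNA quantified by RT-PCR, FAM-labelled primer extension, HpaI digest and capillary electrophoresis; bidirectional fit versus DMSO baseline.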

Assay [4] deals with Hepatocyte nuclear factor 6 (Homo sapiens) (UniProt Q9UBC0). The experiment in a line: ATG_HNF6_CIS: Attagene CIS-FACTORIAL HepG2 Assay for human Hepatocyte Nuclear Factor 6 (HNF6) (AID 2282952). The note with it: HepG2 Attagene cis-factorial HNF6 reporter transcription; actives raise or lower the signal. In outline:
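Activity values derive from bidirectional fitting against DMSO of reporter mRNA levels, measured by capillary electrophoresis of labelled RT-PCR products from HepG2 cells exposed 24 h.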

For assay [5], the target named is Heat shock factor protein 1 (Homo sapiens) (UniProt Q00613). The experiment in a line: ATG_HSE_CIS: Attagene CIS-FACTORIAL HepG2 Assay for human Heat Shock Transcription Factor 1 (HSE) (AID 2282953). To be noted: HepG2 HSE cis-reporter, Attagene RNA transcription; actives raise or lower the signal. In a few lines: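 Endogenous transcription factor activity captured via cis-promoter reporter units transfected into HepG2; treatment lasted 24 h. Fluorescence intensity of reporter fragments analysed with bidirectional curve fitting, DMSO baseline.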

A short description of assay [6]: ATG_MRE_CIS: Attagene CIS-FACTORIAL HepG2 Assay for human Metal Responsive Element (MRE) (AID 2282954). The note with it: HepG2 MRE cis-reporter transcription, Attagene multiplex; actives raise or lower the signal. In outline:
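Measured here is mRNA induction from an MRE cis-element reporter in HepG2 after 24 h, quantified by fluorescence of labelled RT-PCR products on capillary electrophoresis; gain- and loss-of-signal fits use DMSO as baseline.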

Assay [7] in a line: ATG_PBREM_CIS: Attagene CIS-FACTORIAL HepG2 Assay for human Phenobarbital-responsive Enhancer Module (PBREM) (AID 2282955). To be noted: HepG2 PBREM cis-reporter, Attagene multiplexed transcription; actives raise or lower the signal. In outline:
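Transfected liver-derived HepG2 cells exposed 24 h; PBREM reporter transcript quantified via RT-PCR and capillary electrophoresis, with activity in either direction referenced to DMSO.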

In assay [8] the target is Paired box protein Pax-6 (Homo sapiens) (UniProt P26367). The experiment in a line: ATG_Pax6_CIS: Attagene CIS-FACTORIAL HepG2 Assay for human Paired Box 6 (PAX6) (AID 2282956). To be noted: HepG2 CIS-FACTORIAL PAX6 reporter transcription, RNA readout; actives raise or lower the signal. In outline: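 Values derive from bidirectional curve fitting of reporter mRNA signal relative to DMSO. HepG2 cells bearing transfected cis-regulated MRTUs were exposed for 24 h; transcripts were read by RT-PCR and capillary electrophoresis.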

Assay [9] can be described thus: ATG_PXRE_CIS: Attagene CIS-FACTORIAL HepG2 Assay for human Pregnane X Receptor Element (PXRE) (AID 2282957). To be noted: HepG2 Attagene CIS-FACTORIAL PXRE reporter, mRNA; actives raise or lower the signal. In outline: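 Fluorescent capillary electrophoresis of amplified reporter cDNA gave the signal, collected 24 h after dosing HepG2 cells that held transfected cis-element reporter constructs.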

The nature of assay [10]: ATG_PPRE_CIS: Attagene CIS-FACTORIAL HepG2 Assay for human Peroxisome Proliferator-activated Response Element (PPRE) (AID 2282958). The note with it: HepG2 PPRE cis-element reporter, Attagene transcription factor profiling; actives raise or lower the signal. In a few lines:
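Measured endpoint: PPRE-controlled reporter mRNA, detected by RT-PCR and capillary electrophoresis fluorescence, from transiently transfected HepG2 cells 24 h after dosing. Curves fitted in both directions using DMSO baseline.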

Assay [11] in a line: ATG_RORE_CIS: Attagene CIS-FACTORIAL HepG2 Assay for human RAR-related Orphan Receptor Element (RORE) (AID 2282959). To be noted: HepG2 Attagene cis-factorial RORE reporter, mRNA; actives raise or lower the signal. In a few lines:
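Transiently transfected HepG2 reporter cells were treated 24 h. Reporter transcripts were detected by RT-PCR and capillary electrophoresis, with bidirectional fitting against DMSO.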

Assay [12] has as its target Transcription factor Sp1 (Homo sapiens) (UniProt P08047). Put plainly: ATG_Sp1_CIS: Attagene CIS-FACTORIAL HepG2 Assay for human Specificity Protein 1 (Sp1) (AID 2282961). The note with it: HepG2 Sp1 cis-reporter transcription, actives raise or lower the signal. In outline:
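Endpoint reflects endogenous Sp1 transcriptional activity, not an exogenous fusion protein: HepG2 cells with transfected cis-regulated reporters, 24 h dosing, RT-PCR/capillary electrophoresis mRNA read-out, DMSO-normalised bidirectional fit.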

In assay [13] the target is Signal transducer and activator of transcription 3 (Homo sapiens) (UniProt P40763). The experiment in a line: ATG_STAT3_CIS: Attagene CIS-FACTORIAL HepG2 Assay for human Signal Transducer and Activator of Transcription 3 (STAT3) (AID 2282963). The note with it: HepG2, Attagene cis-factorial STAT3 reporter transcription; actives raise or lower the signal. In outline: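 Fluorescence intensity of 6-FAM-labelled reporter fragments, separated by capillary electrophoresis after RT-PCR, gave the signal. Cells were HepG2 transfected with cis-element reporter units and treated 24 h; fitting was bidirectional relative to DMSO.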

Assay [14] in a line: ATG_TA_CIS: Attagene CIS-FACTORIAL HepG2 Assay for human TA Basal Promoter (AID 2282964). To be noted: HepG2 Attagene CIS-factorial TA basal promoter reporter; actives raise or lower the signal. In outline:
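Fluorescence from labelled RT-PCR reporter fragments, separated by capillary electrophoresis, gives the signal. Cells: HepG2 transiently carrying multiple reporter units, 24 h chemical dosing. Gain or loss relative to DMSO.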

Assay [15] is described as follows: ATG_TCF_b_cat_CIS: Attagene CIS-FACTORIAL HepG2 Assay for human T-Cell-Factor with beta-catenin (TCF/b-cat) (AID 2282965). To be noted: HepG2 TCF/beta-catenin cis-reporter transcription, actives raise or lower the signal. In a few lines: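 HepG2 cells transiently transfected with cis-promoter-driven multiplexed reporter units; reporter mRNA measured 24 h after dosing by RT-PCR, FAM labelling, HpaI digestion and capillary electrophoresis. Bidirectional fitting relative to DMSO baseline.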

Assay [16] concerns the target Hypoxia-inducible factor 1-alpha (Homo sapiens) (UniProt Q16665). Put plainly: ATG_HIF1a_CIS: Attagene CIS-FACTORIAL HepG2 Assay for human Hypoxia Inducible Factor 1 (HIF1A) (AID 2282951). The note with it: HepG2 Attagene cis-factorial HIF1a reporter transcription; actives raise or lower the signal. In outline:
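Dosed 24 h, transfected HepG2 cells yielded total RNA whose reporter transcripts were RT-PCR-amplified and sized by capillary electrophoresis using fluorescent labelling; DMSO defined baseline, with gain and loss of signal both fitted.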

Assay [17] can be described thus: ATG_Sox_CIS: Attagene CIS-FACTORIAL HepG2 Assay for human SRY-box transcription factor (SOX) (AID 2282960). The note with it: HepG2 Attagene cis-factorial SOX reporter, mRNA; actives raise or lower the signal. In outline:
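Gain- or loss-of-signal endpoint, fitted bidirectionally with DMSO as negative control. Based on reporter mRNA from transfected HepG2 cells harvested 24 h post-treatment and quantified via RT-PCR and capillary electrophoresis.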

Assay [18] in a line: ATG_SREBP_CIS: Attagene CIS-FACTORIAL HepG2 Assay for human Sterol Regulatory Element Binding (SREBP) (AID 2282962). The note with it: HepG2 Attagene cis-factorial SREBP reporter, mRNA; actives raise or lower the signal. In a few lines:
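Values derive from bidirectional curve fitting with DMSO as baseline. The underlying measurement is reporter mRNA from cis-element-regulated units in transiently transfected HepG2, quantified by RT-PCR and capillary electrophoresis after 24 h exposure.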

Assay [19] in a line: ATG_M_06_CIS: Attagene CIS-FACTORIAL HepG2 Assay for M06 Transcription Factor (Internal Marker) (AID 2282950). The note with it: HepG2 Attagene CIS-FACTORIAL M06 internal marker reporter; actives raise or lower the signal. In a few lines: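 HepG2 liver cells, 24 h exposure. Reporter transcripts from transfected cis-element constructs quantified by RT-PCR/capillary electrophoresis fluorescence. Bidirectional curve fit against DMSO.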

A short description of assay [20]: ATG_GRE_CIS: Attagene CIS-FACTORIAL HepG2 Assay for human Glucocorticoid Response Elements (GRE) (AID 2282947). To be noted: HepG2 GRE cis-reporter, Attagene multiplex mRNA; actives raise or lower the signal. In outline: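 Fluorescence intensity of reporter-specific cDNA fragments, separated by capillary electrophoresis, provides the signal. Constructs carry cis-regulating promoters in transiently transfected HepG2 liver cells; 24 h incubation; fitting is bidirectional against DMSO.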

Activity calls are given as the source filed them. The calls were made as follows: active = hit-call score of the fitted dose curve at least 0.9, where 1 is the maximum; inactive = score below 0.9.

Sequence of Transcription factor Sp1 (Homo sapiens) (P08047 whole entry, looked up, the tested form may be a part): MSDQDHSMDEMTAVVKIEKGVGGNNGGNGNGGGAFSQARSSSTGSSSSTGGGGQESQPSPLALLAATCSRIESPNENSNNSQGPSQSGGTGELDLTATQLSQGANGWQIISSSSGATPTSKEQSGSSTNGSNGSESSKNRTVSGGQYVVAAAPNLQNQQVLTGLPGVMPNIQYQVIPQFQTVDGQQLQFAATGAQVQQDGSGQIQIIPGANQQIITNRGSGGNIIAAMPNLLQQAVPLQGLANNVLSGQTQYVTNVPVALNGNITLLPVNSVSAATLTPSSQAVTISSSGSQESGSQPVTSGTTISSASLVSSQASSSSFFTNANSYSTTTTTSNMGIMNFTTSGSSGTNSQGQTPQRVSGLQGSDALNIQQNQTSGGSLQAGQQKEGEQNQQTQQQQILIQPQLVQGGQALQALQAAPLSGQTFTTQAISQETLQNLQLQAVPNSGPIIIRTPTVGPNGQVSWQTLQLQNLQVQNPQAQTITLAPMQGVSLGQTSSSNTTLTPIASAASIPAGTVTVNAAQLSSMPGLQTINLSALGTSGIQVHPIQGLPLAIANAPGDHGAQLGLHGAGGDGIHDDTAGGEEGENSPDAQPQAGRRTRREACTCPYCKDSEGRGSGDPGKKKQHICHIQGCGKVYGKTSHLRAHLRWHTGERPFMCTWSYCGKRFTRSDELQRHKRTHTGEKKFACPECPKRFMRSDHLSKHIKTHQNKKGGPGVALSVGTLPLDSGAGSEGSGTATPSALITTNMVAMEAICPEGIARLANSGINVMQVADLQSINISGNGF
Sequence of Heat shock factor protein 1 (Homo sapiens) (Q00613 whole entry, looked up, the tested form may be a part): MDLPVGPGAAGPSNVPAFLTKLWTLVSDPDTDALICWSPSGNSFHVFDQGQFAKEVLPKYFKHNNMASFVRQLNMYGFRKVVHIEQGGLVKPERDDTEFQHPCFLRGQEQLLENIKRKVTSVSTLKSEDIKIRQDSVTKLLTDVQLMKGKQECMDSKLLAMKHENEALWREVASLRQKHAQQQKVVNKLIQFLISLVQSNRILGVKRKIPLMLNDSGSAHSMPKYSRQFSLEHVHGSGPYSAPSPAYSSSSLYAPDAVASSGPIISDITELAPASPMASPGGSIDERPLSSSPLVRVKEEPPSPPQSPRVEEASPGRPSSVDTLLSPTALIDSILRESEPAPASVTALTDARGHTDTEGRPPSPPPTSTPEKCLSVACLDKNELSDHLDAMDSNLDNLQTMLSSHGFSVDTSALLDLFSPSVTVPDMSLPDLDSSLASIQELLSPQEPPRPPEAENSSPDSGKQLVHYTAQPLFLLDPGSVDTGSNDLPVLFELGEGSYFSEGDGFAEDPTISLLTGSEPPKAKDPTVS
Sequence of Bile acid receptor (Homo sapiens) (Q96RI1 whole entry, looked up): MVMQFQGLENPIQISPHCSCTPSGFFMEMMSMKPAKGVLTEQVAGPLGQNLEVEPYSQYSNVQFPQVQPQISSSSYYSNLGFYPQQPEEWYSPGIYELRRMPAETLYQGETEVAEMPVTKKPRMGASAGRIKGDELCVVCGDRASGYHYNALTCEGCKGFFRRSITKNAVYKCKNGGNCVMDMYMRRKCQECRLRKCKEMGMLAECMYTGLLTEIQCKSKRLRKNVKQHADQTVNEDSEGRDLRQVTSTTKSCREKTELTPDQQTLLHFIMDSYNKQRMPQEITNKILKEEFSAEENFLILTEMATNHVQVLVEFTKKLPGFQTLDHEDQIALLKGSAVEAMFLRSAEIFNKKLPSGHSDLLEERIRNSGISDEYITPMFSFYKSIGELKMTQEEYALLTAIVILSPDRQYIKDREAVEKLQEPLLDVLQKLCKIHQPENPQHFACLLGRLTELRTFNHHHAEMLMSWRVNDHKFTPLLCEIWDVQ
Sequence of Hepatocyte nuclear factor 6 (Homo sapiens) (Q9UBC0 whole entry, looked up): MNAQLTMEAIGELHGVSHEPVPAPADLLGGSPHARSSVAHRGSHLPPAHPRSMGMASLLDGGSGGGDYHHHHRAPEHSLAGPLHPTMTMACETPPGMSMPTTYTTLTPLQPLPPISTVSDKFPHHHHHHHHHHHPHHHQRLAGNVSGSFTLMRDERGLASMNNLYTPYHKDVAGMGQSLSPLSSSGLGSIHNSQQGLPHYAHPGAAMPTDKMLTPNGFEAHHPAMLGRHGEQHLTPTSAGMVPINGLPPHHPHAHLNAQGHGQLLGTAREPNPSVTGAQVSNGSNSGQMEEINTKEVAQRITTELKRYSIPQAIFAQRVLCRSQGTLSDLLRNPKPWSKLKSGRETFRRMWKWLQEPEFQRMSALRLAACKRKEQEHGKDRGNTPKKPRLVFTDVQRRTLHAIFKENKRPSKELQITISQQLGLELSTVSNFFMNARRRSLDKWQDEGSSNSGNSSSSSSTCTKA
Sequence of Paired box protein Pax-6 (Homo sapiens) (P26367 whole entry, looked up): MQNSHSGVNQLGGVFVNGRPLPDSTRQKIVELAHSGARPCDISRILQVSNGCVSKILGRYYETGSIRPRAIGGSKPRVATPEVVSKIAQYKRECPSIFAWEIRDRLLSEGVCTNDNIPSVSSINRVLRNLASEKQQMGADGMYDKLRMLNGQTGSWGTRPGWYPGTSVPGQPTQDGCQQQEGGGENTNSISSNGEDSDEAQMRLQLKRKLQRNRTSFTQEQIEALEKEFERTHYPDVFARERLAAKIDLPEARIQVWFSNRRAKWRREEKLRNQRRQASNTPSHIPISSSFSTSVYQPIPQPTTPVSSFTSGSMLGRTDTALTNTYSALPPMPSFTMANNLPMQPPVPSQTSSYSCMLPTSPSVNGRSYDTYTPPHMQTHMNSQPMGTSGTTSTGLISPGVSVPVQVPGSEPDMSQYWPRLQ
Sequence of Hypoxia-inducible factor 1-alpha (Homo sapiens) (Q16665 whole entry, looked up): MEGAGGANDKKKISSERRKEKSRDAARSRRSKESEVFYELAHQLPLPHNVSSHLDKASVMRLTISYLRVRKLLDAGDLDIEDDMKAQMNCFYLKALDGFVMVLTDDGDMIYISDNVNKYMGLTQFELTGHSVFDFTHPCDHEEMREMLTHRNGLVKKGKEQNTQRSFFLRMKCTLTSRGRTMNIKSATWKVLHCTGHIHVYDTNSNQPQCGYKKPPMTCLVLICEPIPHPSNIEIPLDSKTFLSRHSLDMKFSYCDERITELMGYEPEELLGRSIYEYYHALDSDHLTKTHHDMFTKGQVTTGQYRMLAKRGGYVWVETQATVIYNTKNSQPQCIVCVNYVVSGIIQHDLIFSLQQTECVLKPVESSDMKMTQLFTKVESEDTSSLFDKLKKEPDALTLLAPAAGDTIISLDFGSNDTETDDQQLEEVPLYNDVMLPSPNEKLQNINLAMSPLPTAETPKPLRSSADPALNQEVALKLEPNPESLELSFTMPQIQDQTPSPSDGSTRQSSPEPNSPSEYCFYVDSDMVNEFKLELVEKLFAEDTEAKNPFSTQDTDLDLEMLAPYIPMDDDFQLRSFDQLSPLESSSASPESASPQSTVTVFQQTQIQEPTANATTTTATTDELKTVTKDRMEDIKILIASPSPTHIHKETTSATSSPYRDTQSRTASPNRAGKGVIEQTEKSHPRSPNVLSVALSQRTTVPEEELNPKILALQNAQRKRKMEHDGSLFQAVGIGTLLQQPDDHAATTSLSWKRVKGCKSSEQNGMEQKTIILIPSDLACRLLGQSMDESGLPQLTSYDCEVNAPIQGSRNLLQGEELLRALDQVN
Sequence of Signal transducer and activator of transcription 3 (Homo sapiens) (P40763 whole entry, looked up, the tested form may be a part): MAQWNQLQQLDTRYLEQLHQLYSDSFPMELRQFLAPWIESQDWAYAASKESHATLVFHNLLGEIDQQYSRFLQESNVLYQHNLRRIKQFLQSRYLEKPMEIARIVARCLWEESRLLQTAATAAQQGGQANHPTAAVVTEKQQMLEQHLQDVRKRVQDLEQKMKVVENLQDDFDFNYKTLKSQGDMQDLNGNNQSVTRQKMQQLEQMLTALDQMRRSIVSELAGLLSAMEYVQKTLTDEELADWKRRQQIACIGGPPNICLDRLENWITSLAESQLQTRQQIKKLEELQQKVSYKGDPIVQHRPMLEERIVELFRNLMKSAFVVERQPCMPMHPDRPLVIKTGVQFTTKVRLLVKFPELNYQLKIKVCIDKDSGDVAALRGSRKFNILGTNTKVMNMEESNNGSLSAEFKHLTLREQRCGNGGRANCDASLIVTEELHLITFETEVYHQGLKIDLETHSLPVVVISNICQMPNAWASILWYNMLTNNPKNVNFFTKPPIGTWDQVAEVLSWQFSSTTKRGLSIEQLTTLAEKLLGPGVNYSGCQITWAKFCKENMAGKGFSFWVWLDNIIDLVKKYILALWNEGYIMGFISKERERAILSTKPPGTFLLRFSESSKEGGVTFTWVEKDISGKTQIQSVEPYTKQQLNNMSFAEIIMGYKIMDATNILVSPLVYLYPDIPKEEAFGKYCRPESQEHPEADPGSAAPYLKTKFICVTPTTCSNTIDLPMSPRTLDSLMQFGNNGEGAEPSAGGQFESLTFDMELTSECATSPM

In the case of `CCCCCCCCCCCCCCCC(=O)OC/C=C(C)/C=C/C=C(C)/C=C/C1=C(C)CCCC1(C)C`, the outcome in assay [1], in assay [2], in assay [3], in [4], in [5] and in assay [6] was inactive. In addition, the outcome in [7], in [8], in assay [10], in assay [11], in assay [12] and in [13] was inactive. For the same compound, the compound was called inactive in [14] and in assay [15]. The AC50 in assay [9] was 3.09 µM (active).
Consider `CCCCCc1ccco1`, for which the AC50 in assay [1] is 105 µM (active); in [5], 115 µM (active); in [8] it was 111 µM (active); in assay [9], 4.15 µM (active); in assay [15], 70 µM (active). Besides, the call in [2], in [3], in assay [16], in assay [4], in [6] and in assay [7] was inactive. In addition, the compound was called inactive in assay [10], in assay [11], in assay [17], in assay [12], in assay [18] and in assay [13]. Further, the compound was classed as inactive in assay [14].
`C=C(C)C(=O)OCCOCCOCCOCCOC(=O)C(=C)C`: the outcome in assay [1], in assay [2], in assay [3], in assay [19], in [16] and in assay [4] was inactive. Also, the compound was classed as inactive in [5], in assay [6], in assay [8], in [11], in assay [17] and in [12]. The result in assay [18], in [13] and in [14] was inactive. In addition, the AC50 in assay [9] is 35.3 µM (active).
For the compound `COc1ccc(COC(C)=O)cc1`, the compound was classed as inactive in [1], in assay [2], in assay [19], in assay [4], in assay [5] and in assay [6]. Besides, the result in assay [7], in assay [8], in assay [9], in [11], in [17] and in assay [12] was inactive. Also, the outcome in assay [18], in [13], in [14] and in assay [15] was inactive.
For `CC(C)Nc1nc(N)nc(Cl)n1`, the result in assay [20], in [2], in assay [3], in assay [19], in assay [16] and in assay [4] was inactive. Besides, the call in [5], in [6], in assay [7], in assay [8], in assay [9] and in assay [10] was inactive. Further, the compound was called inactive in [17], in [12], in assay [18], in [13], in assay [14] and in [15].
With `COC(=O)c1cccnc1`, the call in assay [20], in assay [2], in assay [3], in assay [19], in [16] and in assay [4] was inactive. Also, the result in assay [5], in assay [6], in assay [7], in assay [8], in assay [9] and in assay [10] was inactive. Also, the outcome in [11], in [17], in assay [12], in assay [18], in assay [13] and in [15] was inactive.
Take `COC(CC(C)CCCC(C)(C)O)OC` (stereo not drawn): the call in assay [20], in [2], in assay [3], in [19], in assay [16] and in [4] was inactive. Besides, the result in [5], in assay [6], in assay [7], in assay [8], in assay [9] and in [10] was inactive. Also, the compound was called inactive in [17], in [12], in assay [18], in assay [13] and in assay [14].
